The values below come from the supplement of paper PMC9023506.

Counter-ions that a name gives are not always drawn.

In this assay the test system is Danio rerio larvae (5 dpf). Description: activity during period 15 (no stimuli), difference vs DMSO (percentage points (treated minus DMSO)); higher = more of the behaviour than the DMSO vehicle control. The conditions noted are these: 10 µM; exposure time: 3 h pre-incubation + 3 h imaging. As to the method:
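5-dpf wild-type zebrafish larvae were imaged in 96-well plates. They were treated with 190 Tocris FDA-approved drugs at 10 µM (1 µl/ml DMSO) for 3 h before and 3 h during imaging at 28.5 °C, 48 larvae per drug. Automated image analysis gave % time moving and optomotor responses. Values are drug group mean minus DMSO vehicle mean (n=844), in percentage points, for 10 behaviours.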
As to `CCCCC1=NC2(CCCC2)C(=O)N1Cc1ccc(-c2ccccc2-c2nnn[nH]2)cc1` [Irbesartan], the “activity during period 15” value was determined as 5.68. On to `CCOC(=O)N1CCC(=C2c3ccc(Cl)cc3CCc3cccnc32)CC1` [Loratidine], for which the “activity during period 15” value is -25. Turning to `C/C(O)=C(\C#N)C(=O)Nc1ccc(C(F)(F)F)cc1` [Teriflunomide], the “activity during period 15” value worked out at 10.3. Consider `CC(=O)Oc1cc2c(s1)CCN(C(C(=O)C1CC1)c1ccccc1F)C2` (stereo not given) [Prasugrel], for which the “activity during period 15” value stood at 11.8.

For the molecule `CCCCCCCN(CC)CCCC(O)c1ccc(NS(C)(=O)=O)cc1` (stereo not given) [Ibutilide hemifumarate], the “activity during period 15” value was -10. In the case of `CCC(=O)O[C@]1(C(=O)SCF)[C@H](C)C[C@H]2[C@@H]3C[C@H](F)C4=CC(=O)C=C[C@]4(C)[C@@]3(F)[C@@H](O)C[C@@]21C` [Fluticasone propionate], the “activity during period 15” value was found to be 8.18.

As to `CCOc1cc(CC(=O)N[C@@H](CC(C)C)c2ccccc2N2CCCCC2)ccc1C(=O)O` [Repaglinide], the “activity during period 15” value was -1.47.

Consider `Cc1cccc(CN2CCN(C(c3ccccc3)c3ccc(Cl)cc3)CC2)c1` (stereo not given) [Meclizine dihydrochloride], for which the “activity during period 15” value amounted to 8.13. With `CC(=O)O[C@]1(C(C)=O)CC[C@H]2[C@@H]3C=C(C)C4=CC(=O)CC[C@]4(C)[C@H]3CC[C@@]21C` [Megestrol Acetate], the “activity during period 15” value was -0.283. In the case of `Clc1ccc2nsnc2c1NC1=NCCN1` [Tizanidine hydrochloride], the “activity during period 15” value is -20.8. `CC(C)COCC(CN(Cc1ccccc1)c1ccccc1)N1CCCC1` (stereo not given) [Bepridil hydrochloride]: the “activity during period 15” value amounted to 13.7.

In the case of `CCCN(CCc1cccs1)[C@H]1CCc2c(O)cccc2C1` [Rotigotine hydrochloride], the “activity during period 15” value was -35.4.

For `Cc1ccc(O)c([C@H](CCN(C(C)C)C(C)C)c2ccccc2)c1` [Tolterodine L-tartrate], the “activity during period 15” value was determined as 13.9. For `O=c1n(CCCN2CCN(c3cccc(Cl)c3)CC2)nc2ccccn12` [Trazodone hydrochloride], the “activity during period 15” value was 1.62. Next, `C#C[C@]1(O)CC[C@H]2[C@@H]3CCC4=CC(=O)CC[C@@H]4[C@H]3CC[C@@]21CC` [Levonorgestrel]: -6.07. `CN(C)C(=N)NC(=N)N` [Metformin hydrochloride]: the “activity during period 15” value is -4.35. Next, `CCCCc1nc(Cl)c(CO)n1Cc1ccc(-c2ccccc2-c2nnn[nH]2)cc1` [Losartan potassium]: 3.67; `COc1cccc2c1C(=O)c1c(O)c3c(c(O)c1C2=O)C[C@@](O)(C(=O)CO)C[C@@H]3O[C@H]1C[C@H](N)[C@H](O)[C@H](C)O1` [Doxorubicin hydrochloride]: -10.6. As for `CC(=O)O[C@H]1C(=O)[C@@]2(C)[C@H]([C@H](OC(=O)c3ccccc3)[C@]3(O)C[C@H](OC(=O)[C@H](O)[C@@H](NC(=O)c4ccccc4)c4ccccc4)C(C)=C1C3(C)C)[C@]1(OC(C)=O)CO[C@@H]1C[C@@H]2O` [Taxol], the “activity during period 15” value is -4.11. For the molecule `CC[C@H]1OC(=O)[C@H](C)[C@@H](O[C@H]2C[C@@](C)(OC)[C@@H](O)[C@H](C)O2)[C@H](C)[C@@H](O[C@@H]2O[C@H](C)C[C@H](N(C)C)[C@H]2O)[C@](C)(O)C[C@@H](C)CN(C)[C@H](C)[C@@H](O)[C@]1(C)O` [Azithromycin], the “activity during period 15” value was -17.4.

Take `CC(=O)S[C@@H]1CC2=CC(=O)CC[C@]2(C)[C@H]2CC[C@@]3(C)[C@@H](CC[C@@]34CCC(=O)O4)[C@H]12` [Spironolactone]: the “activity during period 15” value is -1.27. Next, `CC/C(=C(\c1ccccc1)c1ccc(OCCN(C)C)cc1)c1ccccc1` [Tamoxifen citrate]: 20.1; `CCCCC(=O)N(Cc1ccc(-c2ccccc2-c2nnn[nH]2)cc1)[C@H](C(=O)O)C(C)C` [Valsartan]: 9.35; `COc1c(C)c2c(c(O)c1C/C=C(\C)CCC(=O)OCCN1CCOCC1)C(=O)OC2` [Mycophenolate mofetil]: -0.943. As for `O=C(NCC1CCCCN1)c1cc(OCC(F)(F)F)ccc1OCC(F)(F)F` (stereo not given) [Flecainide acetate], the “activity during period 15” value was -6.75. Next, `Cc1nc(Nc2ncc(C(=O)Nc3c(C)cccc3Cl)s2)cc(N2CCN(CCO)CC2)n1` [Dasatinib]: -15.1; `CC(C)C(=O)OCC(=O)[C@@]12O[C@H](C3CCCCC3)O[C@@H]1C[C@H]1[C@@H]3CCC4=CC(=O)C=C[C@]4(C)[C@H]3[C@@H](O)C[C@@]12C` [Ciclesonide]: -5.84; `COc1cc2nccc(Oc3ccc(NC(=O)C4(C(=O)Nc5ccc(F)cc5)CC4)cc3)c2cc1OC`: 16.2.

Regarding `CN/C(=N\CCSCc1nc[nH]c1C)NC#N` [Cimetidine], the “activity during period 15” value is -5.2. With `CC(=O)NC[C@H]1CN(c2ccc(N3CCOCC3)c(F)c2)C(=O)O1` [Linezolid], the “activity during period 15” value is -1.07. With `CNCc1ccc(-c2[nH]c3cc(F)cc4c3c2CCNC4=O)cc1` [Rucaparib camsylate], the “activity during period 15” value is -8.43. Consider `CS(=O)(=O)CCNCc1ccc(-c2ccc3ncnc(Nc4ccc(OCc5cccc(F)c5)c(Cl)c4)c3c2)o1` [Lapatinib], for which the “activity during period 15” value is -13.3. Next, `CCOC(=O)[C@H](CCc1ccccc1)N[C@H]1CCc2ccccc2N(CC(=O)O)C1=O` [Benazepril hydrochloride]: 4.55; `N#Cc1ccc(C(c2ccc(C#N)cc2)n2cncn2)cc1` [Letrozole]: 0.514; `CC(C)c1nc(N(C)S(C)(=O)=O)nc(-c2ccc(F)cc2)c1/C=C/[C@@H](O)C[C@@H](O)CC(=O)O` [Rosuvastatin calcium]: 15.5. Next, `CC(=O)Nc1ccc(O)cc1` [Acetaminophen]: 8.08; `COc1ccc([C@@H]2Sc3ccccc3N(CCN(C)C)C(=O)[C@@H]2OC(C)=O)cc1` [Diltiazem hydrochloride]: -3.65. In the case of `COc1cc2nc(N3CCN(C(=O)C4COc5ccccc5O4)CC3)nc(N)c2cc1OC` (stereo not given) [Doxazosin mesylate], the “activity during period 15” value is -7.81.

On to `CC(CCc1ccc(O)cc1)NCCc1ccc(O)c(O)c1` (stereo not given) [Dobutamine hydrochloride], for which the “activity during period 15” value is -8.99. With `CN1CCC[C@@H]1CCO[C@](C)(c1ccccc1)c1ccc(Cl)cc1` [Clemastine fumarate], the “activity during period 15” value was determined as 5.26.
